The values that follow come from PubChem BioAssay (NCI).

About 83,000 compounds went through this panel and 20% of them were active in at least one assay; those are over-represented in the sample as a whole.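 Interpretation: 100, growth as untreated; towards 0, rising growth inhibition; 0, no net growth; 0 to -100, cell death. Compounds scoring below 10 were considered active.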 Values without a mark were called inactive. Activity calls are given as the source filed them.

Among the test systems are DU-145 prostate; K-562 leukemia; MALME-3M melanoma; MDA-MB-231 breast; RXF 393 renal; SF-268 CNS; SF-295 CNS; SF-539 CNS; M14 melanoma.
What all share (assay): NCI-60 one-dose screen, 48 h (100 = growth as untreated, 0 = no growth, -100 = all killed)
What all share (conditions): 10 µM unless noted

With `C=C1C(=O)O[C@H]2[C@H]1CC/C(COC(=O)NCCc1ccc(Br)cc1)=C\CC[C@@]1(C)O[C@@H]21`, the growth in the test on DU-145 prostate is -33.6% (active); with K-562 leukemia it was 5.94% (active); in the test with MALME-3M melanoma it was 73.7%; in the test on MDA-MB-231 breast, -33.4% (active); in the test on RXF 393 renal it was -35.3% (active); with SF-268 CNS, 42.4%. The values for the growth in the test on SF-295 CNS, in the test on SF-539 CNS and in the test with M14 melanoma were 86.5%, 20.2% and 19.9%, respectively.
On to `Cc1cccc2cc(/C=C/C(=O)/C=C/c3ccc(Cl)cc3)c(=O)[nH]c12`, for which the growth with DU-145 prostate is 39.1%; in the test on K-562 leukemia it was 10.8%; in the test on MALME-3M melanoma, 106%; in the test on MDA-MB-231 breast it was 25.7%; with RXF 393 renal, 36.8%; with SF-268 CNS it was 62%. Moreover, the growth is 83.8% in the test on SF-295 CNS, 69.7% in the test with SF-539 CNS and 30.5% in the test with M14 melanoma.
Turning to `COC(=O)c1ccc(C)cc1`, the growth in the test on DU-145 prostate was 103%; in the test with K-562 leukemia it was 102%; in the test with MALME-3M melanoma, 108%; in the test on MDA-MB-231 breast it was 107%; with RXF 393 renal it was 106%; in the test on SF-268 CNS, 97.9%. The growth with SF-295 CNS was 102%; in the test with SF-539 CNS it was 103%; in the test on M14 melanoma it was 116%.
In the case of `Cc1c(C2=NNC(c3ccc4c(c3)OCO4)C2)[n+]([O-])c2ccccc2[n+]1[O-]` (stereo not given), the growth is 103% with DU-145 prostate; 91.2% in the test on K-562 leukemia; 154% in the test with MALME-3M melanoma; 102% with MDA-MB-231 breast; 96.4% in the test on RXF 393 renal; 114% in the test with SF-268 CNS. Besides, the growth in the test with SF-295 CNS was 105%; in the test with SF-539 CNS, 96.2%; with M14 melanoma, 99.6%.
Turning to `CC/C=C\C/C=C\C[C@H]1C/C=C2/C(=O)C=C[C@H]2C/C=C\CCC(=O)O1`, the growth was 12.7% with DU-145 prostate; 1.48% (active) with K-562 leukemia; 12.4% with MALME-3M melanoma; 3.22% (active) in the test on MDA-MB-231 breast; -48% (active) with RXF 393 renal; 12.7% with SF-268 CNS. The growth with SF-295 CNS is 6.87% (active); with SF-539 CNS, 13%; with M14 melanoma it was -3.62% (active).
As for `N#CC1=C(N)n2nc(-c3ccncc3)nc2NC1c1cccc2ccccc12` (stereo not given), the growth was 93.3% in the test with DU-145 prostate; 80.9% with K-562 leukemia; 82% in the test with MALME-3M melanoma; 77.6% with MDA-MB-231 breast; 87.4% in the test on RXF 393 renal; 94.5% with SF-268 CNS. Further, the growth is 90.5% with SF-295 CNS, 88.2% in the test with SF-539 CNS and 90.1% in the test on M14 melanoma.
For `CC1Cc2c(N(C)C)ncnc2N(C)c2ccc(Cl)cc21` (stereo not given), the growth was 52.4% in the test with DU-145 prostate; 14.3% in the test with K-562 leukemia; 51.4% with MALME-3M melanoma; 55% in the test with MDA-MB-231 breast; 42.6% with RXF 393 renal; 44.5% in the test on SF-268 CNS. Also, the results for the growth in the test with SF-295 CNS, with SF-539 CNS and in the test with M14 melanoma were 3.45% (active), 4.81% (active) and 22.2%, respectively.
`Cc1cc2c(C(C)C)c(O)c(O)c(C=NCCCCCCC(=O)O)c2c(O)c1-c1c(C)cc2c(C(C)C)c(O)c(O)c(C=NCCCCCCC(=O)O)c2c1O`: the growth in the test with DU-145 prostate is 51.3%; in the test with K-562 leukemia it was 12.6%; in the test on MALME-3M melanoma, 62.8%; in the test with MDA-MB-231 breast it was 39.2%; with RXF 393 renal it was 34.2%; in the test with SF-268 CNS, 36.2%. In addition, the growth in the test on SF-295 CNS is 11.9%; in the test on SF-539 CNS it was 23.1%; with M14 melanoma, 37%.
On to `Cc1ccc(S(=O)(=O)OCC(=O)Nc2ccc(C(=O)O)c(O)c2)cc1`, for which the growth with DU-145 prostate was 100%; with K-562 leukemia it was 70.2%; in the test on MALME-3M melanoma it was 106%; with MDA-MB-231 breast, 97.2%; with RXF 393 renal, 63.1%; with SF-268 CNS, 97%. Further, the growth was 110% in the test with SF-295 CNS, 96.1% with SF-539 CNS and 95.4% in the test on M14 melanoma.
Turning to `COc1ccc2c(c1)NC(=O)CN2c1nc(C)nc2ccccc12`, the growth in the test with DU-145 prostate was -0.215% (active); in the test with K-562 leukemia, 9.83% (active); in the test on MALME-3M melanoma it was 67.6%; in the test with MDA-MB-231 breast it was 11.6%; in the test with RXF 393 renal, 55.1%; in the test with SF-268 CNS it was 24.4%. For the same compound, the results for the growth in the test on SF-295 CNS, with SF-539 CNS and in the test on M14 melanoma were 14.2%, -0.932% (active) and 10.8%, respectively.
Consider `C/C(=C\c1csc(C)n1)[C@@H]1C[C@@H]2O[C@]2(C)CCC[C@H](C)[C@H](O)[C@@H](C)C(=O)C(C)(C)[C@@H](O)CC(=O)N1`, for which the growth was -78.9% (active) with DU-145 prostate; 1.67% (active) in the test on K-562 leukemia; 66.3% in the test on MALME-3M melanoma; -54.7% (active) with MDA-MB-231 breast; -83.3% (active) in the test with RXF 393 renal; -47.8% (active) in the test with SF-268 CNS. In addition, the growth in the test on SF-295 CNS was -64.6% (active); in the test on SF-539 CNS it was -87.4% (active); in the test with M14 melanoma it was -44.1% (active).
As for `CC(=O)Nc1ccc2c(c1)/C(=C\C=C/c1ccc([N+](C)(C)C)cc1)c1ccccc1-2`, the growth with DU-145 prostate was 73%; in the test on K-562 leukemia, 49.5%; with MALME-3M melanoma, 86.5%; in the test with MDA-MB-231 breast it was 63.7%; with RXF 393 renal, 99.1%; in the test on SF-268 CNS, 48.6%. Moreover, the values for the growth in the test with SF-295 CNS, with SF-539 CNS and in the test on M14 melanoma were 46.5%, 42.4% and 71.5%, respectively.
Regarding `Cn1c(=O)c2c(nc3n2CCN(CCc2ccc(OCCN4CCOCC4)cc2)C3)n(C)c1=O`, the growth was 109% with DU-145 prostate; 109% in the test on K-562 leukemia; 106% in the test with MALME-3M melanoma; 104% in the test with MDA-MB-231 breast; 111% in the test with RXF 393 renal; 105% in the test on SF-268 CNS. Besides, the growth with SF-295 CNS is 106%; in the test with SF-539 CNS, 109%; in the test on M14 melanoma, 105%.
For the compound `C=C1C(=O)O[C@H]2[C@H]1CC/C(Cn1cc(-c3ccccc3C(F)(F)F)nn1)=C\CC[C@@]1(C)O[C@@H]21`, the growth in the test on DU-145 prostate was -95.4% (active); in the test with K-562 leukemia it was -13% (active); in the test with MALME-3M melanoma, -59.3% (active); with MDA-MB-231 breast, -33.4% (active); in the test on RXF 393 renal, -72.3% (active); with SF-268 CNS, -4.71% (active). In addition, the growth in the test on SF-295 CNS was 58.8%; with SF-539 CNS it was -74.9% (active); with M14 melanoma it was -79.1% (active).
On to `O=S(=O)(NCCCNc1cc(-c2cn(-c3ccccc3)nc2-c2cccc(O)c2)ccn1)c1cccc(F)c1`, for which the growth in the test on DU-145 prostate is 59.4%; with K-562 leukemia, 1.85% (active); in the test with MALME-3M melanoma, 37.9%; in the test on MDA-MB-231 breast, 7.26% (active); in the test on RXF 393 renal, 40.1%; in the test with SF-268 CNS, 60.7%. Also, the growth was 9.83% (active) with SF-295 CNS, 45.1% with SF-539 CNS and 42.3% in the test on M14 melanoma.
